Compound activity deposited in PubChem BioAssay by The Scripps Research Institute Molecular Screening Center.
Shown are actives, neighbours in structure and some others; about 2% of the full set was active somewhere.
M1 PAM parental: nonselective calcium activators in parental CHO-K1 cells, primary screen, counter-screen for M1 PAM project, cell-based, Fluo-8 calcium fluorescence, full deck, 1536-well; ATP EC20; 0% at ATP EC20, 100% at ATP max; activation, % at 3 µM; hit rate 0.02% among 360,000;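 active means activation above the run cutoff, the mean activation of all test compounds plus 3 SD, cut at about 40% in these data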;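 further: peak over basal fluorescence ratio in a 140 s read after ATP addition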
M4 PAM: human M4 muscarinic receptor positive allosteric modulators, primary screen, CHO-K1 cells, Fluo-8 calcium fluorescence. Muscarinic acetylcholine receptor M4 (Homo sapiens), P08173. CHO-K1 hM4/Gqi5, ACh EC20; 0% = ACh EC20, 100% = maximal ACh. activation, % at 3 µM. hit rate 0.4% among 360,000;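 active means activation above its plate's cutoff, the mean activation of sample wells plus 3 SD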
Target sequence (P08173 whole entry, looked up): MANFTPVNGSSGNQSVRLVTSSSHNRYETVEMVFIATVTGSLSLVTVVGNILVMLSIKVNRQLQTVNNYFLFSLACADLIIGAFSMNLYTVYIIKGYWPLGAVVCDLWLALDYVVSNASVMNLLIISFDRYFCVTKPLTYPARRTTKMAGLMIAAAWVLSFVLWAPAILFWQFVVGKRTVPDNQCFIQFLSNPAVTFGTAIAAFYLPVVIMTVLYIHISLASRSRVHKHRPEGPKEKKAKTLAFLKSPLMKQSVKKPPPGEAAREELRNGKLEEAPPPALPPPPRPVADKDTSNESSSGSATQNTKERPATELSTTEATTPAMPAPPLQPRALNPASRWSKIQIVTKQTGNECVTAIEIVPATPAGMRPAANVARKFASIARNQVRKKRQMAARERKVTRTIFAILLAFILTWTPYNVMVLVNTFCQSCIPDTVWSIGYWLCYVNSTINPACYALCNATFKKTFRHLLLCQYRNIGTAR
M1 ag parental: counter-screen for M1 agonists: effect in parental CHO-K1 cells. Fluo-8 calcium fluorescence; scaled to maximal ATP response, vehicle zero. activation, % at 3 µM. AID 602248, 2012. hit rate 0.48% among 360,000; in the data active means activation above about 15%;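 further: untransfected CHO-K1 host cells lacking M1 receptor as counterscreen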
CHO-K1 Ca antag: nonselective inhibitor or artifact in parental CHO-K1 cells; hit rate 0.6% among 360,000; ATP-induced calcium, Fluo-8 fluorescence; inhibition, % at 3 µM;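 active means inhibition above a per-plate cutoff, the plate's mean sample inhibition plus 3 SD, cut at about 24% in these data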;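 further: 0% = DMSO plus EC80 ATP and 100% = DMSO alone without ATP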
CHRM4 agonist: human M4 muscarinic receptor agonists, primary screen, CHO-K1 cells, Fluo-8 calcium fluorescence; AID 624127, 2012; hit rate 0.14% among 360,000; CHO-K1 hM4/Gqi5; vehicle 0%, full acetylcholine response 100%; activation, % at 3 µM; Muscarinic acetylcholine receptor M4 (Homo sapiens), P08173;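 active means activation above the run mean over all test wells plus 3 SD, cut at about 32% in these data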;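 further: peak over basal fluorescence ratio per well then scaled between controls; 0% = DMSO wells and 100% = acetylcholine at EC100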
M4 antag: human M4 muscarinic receptor antagonists, primary screen, CHO cells, Fluo-8 calcium fluorescence | hit rate 0.73% among 360,000 | CHO-hM4 cells, ACh EC80 | Muscarinic acetylcholine receptor M4 (Homo sapiens), P08173 | AID 624125, 2012 | inhibition, % at 3 µM;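 active means inhibition above its plate's cutoff, the mean inhibition of sample wells plus 3 SD, cut at about 27% in these data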;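 further: 0% = acetylcholine EC80 with DMSO and 100% = DMSO without agonist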
Starred values were filed as active, the others as inactive; · = no result given.

SMILES	M1 PAM parental	M4 PAM	M1 ag parental	CHO-K1 Ca antag	CHRM4 agonist	M4 antag
OC(CC#CCN1CCCC1)(c1ccccc1)c1ccccc1	13	-60	1	-1	0	88*
COc1ccc(SCCN2CC[C@@H](C)CCC2=O)cc1	-18	-2	1	24*	2	9
C#Cc1cccc(C(=O)N2CCCC(C(=O)c3ccc(OC)cc3C)C2)c1 (stereo not drawn)	-22	1	1	25*	4	-6
CC1(C)Cc2c(sc3nc(-c4cccs4)n(N)c(=O)c23)CO1	-13	-12	16*	-4	20	15
N#CC(C#N)=C1C=C2C=C(N3CCCCCC3)CCC2CC1 (stereo not drawn)	-14	-23	939*	102*	746*	96*
Cc1onc(-c2ccccc2)c1C(=O)NNC(=O)c1ccccc1	12	0	0	-15	1	-5
CC(O)CN(C)CC/C=C1/c2ccccc2CSc2ccccc21 (stereo not drawn)	-7	-14	1	8	1	19
CC(CNS(=O)(=O)c1ccc2c(c1)NC(=O)CCS2)c1ccccc1 (stereo not drawn)	5	-1	18*	2	7	-10
CCC(O)(CCN1CCCCC1)c1ccccc1 (stereo not drawn)	1	-13	0	-1	0	33*
Cc1ccc(S(=O)(=O)N2CCCC(C(=O)NCCc3ccc4c(c3)OCO4)C2)cc1 (stereo not drawn)	-6	-11	0	24*	2	8
O=C(OCc1ccc2c(c1)OCO2)c1ccc(S(=O)(=O)N2CCCCC2)cc1	19	2	0	-13	0	5
O=C(c1ccc(-c2nc3ccccc3s2)o1)N1CCN(c2ccccc2O)CC1	-9	-5	1	30*	9	-1
C/C(=N\NC(=O)c1cc2c(s1)CCC(C)C2)c1ccc[nH]1 (stereo not drawn)	-2	2	7	-12	41*	1
CCOc1ccc(Br)cc1S(=O)(=O)Nc1cccc(S(=O)(=O)N(C)C)c1	17	2	3	-8	4	-1
CSc1n[nH]c(=O)n1-c1cccc(Cl)c1	14	-2	2	-15	0	6
Cc1ccc(C)c(OCc2cc(C(=O)N(C)Cc3nccs3)no2)c1	-10	-4	4	-16	6	9
COC(=O)c1ccc(CSc2nc(C(F)F)cc(C)c2C#N)o1	9	-6	4	-6	4	-6
COc1ccc(CNC(=O)CCC(=O)n2ncc3cc(C)ccc32)cc1	-7	12	0	24*	1	-11
Cc1noc(C)c1COc1ccc(C(=O)OCC(N)=O)cc1	-16	5	0	27*	1	-4
O=[N+]([O-])c1ccc(C2=NN(c3ccccc3)C(c3ccco3)C2)cc1 (stereo not drawn)	-16	-34	71*	59*	41*	37*
Cc1ccc(Cl)c(NC(=O)COC(=O)CNS(=O)(=O)/C=C/c2ccccc2)c1Cl	7	-4	3	-3	4	10
CC(C)N(C(=S)NCc1ccccc1)C(C)C	-6	-3	0	26*	0	-7
O=C(NNC(=O)c1ccncc1)c1ccccc1	11	1	1	-16	1	-2
COc1cc(C2NC(=O)NC(C)=C2C(=O)OCC2CCCCC2)ccc1O (stereo not drawn)	8	-2	20*	-8	2	-1
COc1ccc(OC)c(NC(=O)CSc2nnc(CNC(=O)COc3ccc(Cl)cc3)o2)c1	19	0	2	-10	4	2
SMILES	M1 PAM parental	M4 PAM	M1 ag parental	CHO-K1 Ca antag	CHRM4 agonist	M4 antag
CNC(=O)C(NC(=O)Nc1ccc(C)cc1)C(C)(C)C (stereo not drawn)	30	1	1	-10	0	-1
CCOc1ccc(C(=O)NC2CCN(CC(=O)NCc3ccccc3)CC2)cc1	9	-4	1	-12	1	-6
COc1ccc(C(=O)c2cn[nH]c2-c2cc(Cl)ccc2O)cc1	12	-13	2	24*	8	12
O=C(CN1CCN(S(=O)(=O)c2ccc(Cl)cc2)CC1)Nc1ccc(F)cc1F	12	-1	1	1	4	-12
COc1cc(CNCCNC(=O)c2nonc2N)ccc1OCc1ccc(Cl)cc1	14	-14	17*	1	20	18
O=C(Nc1ccccc1)Nc1ccc(Br)cc1F	10	-28	9	3	7	54*
O=C(Nc1ccncc1)Nc1cccc(C(F)(F)F)c1	-20	-6	14	23	18	5
